{"source": "paper PMC6925144", "about": "“A prospective compound screening contest identified broader inhibitors for Sirtuin 1” (Scientific Reports, 2019)", "note": "The full ranking holds about 3,200 compounds; the median of “TSA(with NAD+) / Primary screening (TSA) / delta Tm (K)” is about -0.04, and the highest 2% start at about 0.37. This excerpt belongs to a sample that is enriched for the highest values.", "data": [{"target": "NAD-dependent deacetylase Sirtuin 1 (human, UniProt Q96EB6)", "sequence (Q96EB6 2-747 limits assumed)": "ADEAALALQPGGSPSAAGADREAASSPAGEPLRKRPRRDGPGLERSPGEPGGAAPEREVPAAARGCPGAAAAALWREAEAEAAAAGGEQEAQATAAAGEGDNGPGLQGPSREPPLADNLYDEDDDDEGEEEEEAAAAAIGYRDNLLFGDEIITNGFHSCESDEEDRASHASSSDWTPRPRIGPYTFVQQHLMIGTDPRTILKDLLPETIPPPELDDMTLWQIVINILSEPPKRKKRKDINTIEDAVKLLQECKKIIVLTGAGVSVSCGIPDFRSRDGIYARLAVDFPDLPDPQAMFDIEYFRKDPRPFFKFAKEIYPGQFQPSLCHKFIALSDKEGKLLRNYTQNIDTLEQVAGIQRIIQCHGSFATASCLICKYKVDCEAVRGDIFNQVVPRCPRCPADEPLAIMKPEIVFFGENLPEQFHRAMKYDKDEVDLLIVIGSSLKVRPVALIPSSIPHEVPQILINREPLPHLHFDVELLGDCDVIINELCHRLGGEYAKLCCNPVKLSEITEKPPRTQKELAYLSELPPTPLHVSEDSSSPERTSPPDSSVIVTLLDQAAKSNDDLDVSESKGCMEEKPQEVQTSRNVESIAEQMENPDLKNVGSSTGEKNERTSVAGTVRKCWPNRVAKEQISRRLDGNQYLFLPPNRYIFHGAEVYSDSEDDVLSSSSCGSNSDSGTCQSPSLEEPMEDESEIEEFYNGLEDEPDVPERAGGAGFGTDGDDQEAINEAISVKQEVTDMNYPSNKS", "experiment": "primary screen, delta tm", "design": "single well (n = 1, as 'the same TSA')", "conditions": "10 µM", "experimental": "A total of 3,192 compounds extracted from the proposed lists were first screened by thermal shift assay (TSA), which determined a melting temperature shift (ΔTm) of Sirtuin 1 upon the addition of a test compound at a concentration of 10 µM (n = 1) with primary hit criteria of ΔTm > 0.45 K or ΔTm < −1.5 K. Primary hits (48 compounds) were retested in the same assay at three concentrations (5, 10, 20 µM, n = 4) for hit confirmation and for dose-dependency check. Secondary hits (41 compounds) were checked their selectivity for Sirtuin 1 based on counterscreening on unrelated protein targets (bovine carbonic anhydrase (CA) and recombinant SH2 domain of hABL1 kinase (ABL1)) at three different concentrations (5, 10, 20 µM, n = 4), which yielded 38 hit compounds, hereafter referred to as TSA hits. The TSA screening above was conducted in the absence of NAD+. As noted, the structure of Sirtuin 1 is different in the presence of NAD+ and substrate. The chemical profile of TSA hits found from the different conditions could be different. […] As a result, 39 TSA hits were found.", "units": {"TSA(with NAD+) / Primary screening (TSA) / delta Tm (K)": "K"}, "values": [{"smiles": "CN(c1ccccc1)S(=O)(=O)c1cccc(NC(=O)c2cc(Cl)nc3ccccc23)c1", "TSA(with NAD+) / Primary screening (TSA) / delta Tm (K)": 0.16}, {"smiles": "COc1ccccc1NC(=O)COc1ccc(C(=O)OCC(=O)NC23CC4CC(CC(C4)C2)C3)cc1OC", "TSA(with NAD+) / Primary screening (TSA) / delta Tm (K)": 0.13}, {"smiles": "COC(=O)c1ccc2[nH]c3c(c2c1)CN(S(C)(=O)=O)CC3", "TSA(with NAD+) / Primary screening (TSA) / delta Tm (K)": 0.16}, {"smiles": "CC1CCCN(CCCNC(=O)CCc2cc3ccccc3[nH]c2=O)C1", "note": "(stereo not drawn)", "TSA(with NAD+) / Primary screening (TSA) / delta Tm (K)": 0.11}, {"smiles": "CC(OC(=O)c1cc2c(s1)CCCC2)C(=O)Nc1ccc(C(N)=O)cc1", "note": "(stereo not drawn)", "TSA(with NAD+) / Primary screening (TSA) / delta Tm (K)": 0.01}, {"smiles": "COc1ccnc(C(=O)NCC(C)(C)N2CCC(N(C)C)CC2)c1", "TSA(with NAD+) / Primary screening (TSA) / delta Tm (K)": -0.14}, {"smiles": "CN(c1ccccc1)S(=O)(=O)c1cccc(C(=O)NCCc2c[nH]c3ccccc23)c1", "TSA(with NAD+) / Primary screening (TSA) / delta Tm (K)": 0.17}, {"smiles": "CC(=O)Nc1ccc(NC(=O)c2cccc(S(=O)(=O)N(C)c3ccc(C)cc3)c2)cc1", "TSA(with NAD+) / Primary screening (TSA) / delta Tm (K)": -0.04}, {"smiles": "COc1ccc(N(C)S(=O)(=O)c2cccc(C(=O)Nc3ccc(C)cc3)c2)cc1", "TSA(with NAD+) / Primary screening (TSA) / delta Tm (K)": 0.11}, {"smiles": "CCCCOc1cc(C2NC(N)=Nc3nc4ccccc4n32)ccc1OC", "note": "(stereo not drawn)", "TSA(with NAD+) / Primary screening (TSA) / delta Tm (K)": -0.22}, {"smiles": "COc1ccccc1C1C(C(=O)/C=C/c2ccco2)=C(O)C(=O)N1CCCN1CCOCC1", "note": "(stereo not drawn)", "TSA(with NAD+) / Primary screening (TSA) / delta Tm (K)": -0.18}, {"smiles": "Cc1nc(COc2ccc(C(=O)Nc3ccc(S(=O)(=O)Nc4cccc(F)c4)cc3)cc2)cs1", "TSA(with NAD+) / Primary screening (TSA) / delta Tm (K)": -0.14}, {"smiles": "Cc1ccc(NC(=O)COC(=O)c2ccc(-n3nnc4ccccc43)c([N+](=O)[O-])c2)cc1C", "TSA(with NAD+) / Primary screening (TSA) / delta Tm (K)": 0.35}, {"smiles": "O=C(COC(=O)c1cccc(NS(=O)(=O)/C=C/c2ccccc2)c1)NC12CC3CC(CC(C3)C1)C2", "TSA(with NAD+) / Primary screening (TSA) / delta Tm (K)": -0.01}, {"smiles": "CC(N)c1nnn[nH]1", "note": "(stereo not drawn)", "TSA(with NAD+) / Primary screening (TSA) / delta Tm (K)": -0.05}, {"smiles": "O=C(CCc1ccccc1)Nc1ccccc1Cc1ccccc1", "TSA(with NAD+) / Primary screening (TSA) / delta Tm (K)": -0.06}, {"smiles": "CC(C)c1ccc(C(NC(=O)c2cccc(C(N)=O)c2)c2cccs2)cc1", "note": "(stereo not drawn)", "TSA(with NAD+) / Primary screening (TSA) / delta Tm (K)": -0.05}, {"smiles": "Cc1cc(C=C2C(=O)NC(=S)NC2=O)c(C)n1-c1cccc(C(F)(F)F)c1", "TSA(with NAD+) / Primary screening (TSA) / delta Tm (K)": -0.73}, {"smiles": "O=C1NC(=S)NC(=O)C1=Cc1cn(-c2ccccc2)nc1-c1cc2ccccc2o1", "TSA(with NAD+) / Primary screening (TSA) / delta Tm (K)": 0.56}, {"smiles": "NC(=O)c1oc2ccccc2c1NC(=O)Cc1ccc(Cl)c(Cl)c1", "TSA(with NAD+) / Primary screening (TSA) / delta Tm (K)": 0.12}, {"smiles": "c1ccc(-c2[nH]c3ccccc3c2-c2ccccc2)cc1", "TSA(with NAD+) / Primary screening (TSA) / delta Tm (K)": 0.39}, {"smiles": "O=C(C1=C(O)C(=O)N(CCCN2CCOCC2)C1c1cccc([N+](=O)[O-])c1)c1ccc(F)cc1", "note": "(stereo not drawn)", "TSA(with NAD+) / Primary screening (TSA) / delta Tm (K)": 0.06}, {"smiles": "CS(=O)(=O)c1ccc(NCCNC(=O)C23CC4CC(C2)CC(c2ccccc2)(C4)C3)c([N+](=O)[O-])c1", "TSA(with NAD+) / Primary screening (TSA) / delta Tm (K)": 0.18}, {"smiles": "O=C(Nc1cccc(S(=O)(=O)N2CCOCC2)c1)c1cn(-c2ccccc2)nc1-c1ccc(Cl)cc1", "TSA(with NAD+) / Primary screening (TSA) / delta Tm (K)": 0.63}, {"smiles": "Cc1ccc(C23CC4CC(CC(C(=O)OC(C)C(=O)Nc5ccc(S(N)(=O)=O)cc5)(C4)C2)C3)cc1C", "note": "(stereo not drawn)", "TSA(with NAD+) / Primary screening (TSA) / delta Tm (K)": 0.43}, {"smiles": "COc1ccc(N(C)S(=O)(=O)c2cccc(C(=O)Nc3ccc(Br)cc3F)c2)cc1", "TSA(with NAD+) / Primary screening (TSA) / delta Tm (K)": 0.36}, {"smiles": "Cc1cc(F)ccc1N1CCCC(Nc2ccc3nnnn3n2)C1", "note": "(stereo not drawn)", "TSA(with NAD+) / Primary screening (TSA) / delta Tm (K)": 0.68}, {"smiles": "CC(CNCCS(=O)(=O)C(C)(C)C)c1ccccc1", "note": "(stereo not drawn)", "TSA(with NAD+) / Primary screening (TSA) / delta Tm (K)": -0.03}, {"smiles": "Cc1ccc(N(C)S(=O)(=O)c2cccc(C(=O)Nc3cccc(C#N)c3)c2)cc1", "TSA(with NAD+) / Primary screening (TSA) / delta Tm (K)": 0.28}, {"smiles": "NS(=O)(=O)c1ccc(C(=O)Nc2ccc3c(c2)-c2ccccc2C3)cc1", "TSA(with NAD+) / Primary screening (TSA) / delta Tm (K)": 0.68}, {"smiles": "COc1ccc(C(=O)NC2CCCC2(C)CO)cc1-c1ccccn1", "note": "(stereo not drawn)", "TSA(with NAD+) / Primary screening (TSA) / delta Tm (K)": -0.23}, {"smiles": "NC(=O)C1CCN(c2ncnc3sc4c(c23)CCC4)CC1", "TSA(with NAD+) / Primary screening (TSA) / delta Tm (K)": -0.04}, {"smiles": "COc1ccc(CCn2c(C)cc(C(=O)COC(=O)C34CC5CC(CC(O)(C5)C3)C4)c2C)cc1", "TSA(with NAD+) / Primary screening (TSA) / delta Tm (K)": -0.19}, {"smiles": "CCN(CC(=O)Nc1ccc(OC)cc1)CC(=O)Nc1ccc(C(N)=O)cc1", "TSA(with NAD+) / Primary screening (TSA) / delta Tm (K)": -0.04}, {"smiles": "Cc1cccc(NS(=O)(=O)c2cccc(C(=O)OCC(=O)NC(=O)NC34CC5CC(CC(C5)C3)C4)c2)c1", "TSA(with NAD+) / Primary screening (TSA) / delta Tm (K)": 0.46}, {"smiles": "NC(=O)c1cccc(NC(=O)c2cc3c(s2)-c2ccccc2CC3)c1", "TSA(with NAD+) / Primary screening (TSA) / delta Tm (K)": 0.88}, {"smiles": "Cc1ccc(NC(=O)c2cccc(S(=O)(=O)N(C)c3ccc(C)cc3)c2)cc1", "TSA(with NAD+) / Primary screening (TSA) / delta Tm (K)": 0.29}, {"smiles": "COc1ccc(N(C)S(=O)(=O)c2cccc(C(=O)Nc3cccc(Br)c3)c2)cc1", "TSA(with NAD+) / Primary screening (TSA) / delta Tm (K)": 0.32}, {"smiles": "COc1ccc(N(C)S(=O)(=O)c2cccc(C(=O)Nc3ccc(-n4cnnn4)cc3)c2)cc1", "TSA(with NAD+) / Primary screening (TSA) / delta Tm (K)": 0.76}, {"smiles": "O=C1NC(=O)C(=Cc2cn(-c3ccccc3)nc2-c2cc3ccccc3o2)C(=O)N1", "TSA(with NAD+) / Primary screening (TSA) / delta Tm (K)": -0.11}, {"smiles": "COC(=O)c1cc(-c2csc(NC(=O)c3cccc(NC(=O)c4cnoc4C)c3)n2)c[nH]1", "TSA(with NAD+) / Primary screening (TSA) / delta Tm (K)": 0.67}, {"smiles": "Cc1csc2c(N3CC4CCCN4CC3C)ncnc12", "note": "(stereo not drawn)", "TSA(with NAD+) / Primary screening (TSA) / delta Tm (K)": -0.19}, {"smiles": "COc1ccc(-c2csc3nc(C)nc(N4CCN(C5CCS(=O)(=O)C5)CC4)c23)cc1OC", "note": "(stereo not drawn)", "TSA(with NAD+) / Primary screening (TSA) / delta Tm (K)": -0.09}, {"smiles": "COc1cc(OC)c(OC)cc1C=C1C(=O)NC(=S)NC1=O", "TSA(with NAD+) / Primary screening (TSA) / delta Tm (K)": -0.16}, {"smiles": "COc1ccc(-c2cc(NC(=O)Cc3n[nH]c(=O)c4ccccc34)ccc2OC(F)F)cc1", "TSA(with NAD+) / Primary screening (TSA) / delta Tm (K)": 0.07}, {"smiles": "COc1cccc(C(C)NCc2ccc3[nH]c(=O)[nH]c3c2)c1", "note": "(stereo not drawn)", "TSA(with NAD+) / Primary screening (TSA) / delta Tm (K)": -0.08}, {"smiles": "CCCN1CCN(CCCOc2ccccc2)CC1", "TSA(with NAD+) / Primary screening (TSA) / delta Tm (K)": -0.12}, {"smiles": "O=C1/C(=C/c2ccccc2)Oc2cc(O)ccc21", "TSA(with NAD+) / Primary screening (TSA) / delta Tm (K)": -0.06}, {"smiles": "O=C(CN1CCc2ccccc21)Nc1cnc2ccccc2c1", "TSA(with NAD+) / Primary screening (TSA) / delta Tm (K)": -0.13}, {"smiles": "CSc1cccc(NC(=O)c2cccc(S(=O)(=O)N(C)c3ccc(C)cc3)c2)c1", "TSA(with NAD+) / Primary screening (TSA) / delta Tm (K)": 0.19}, {"smiles": "Cc1cc(NN)n2nc(C(F)(F)F)c(-c3ccc(Cl)cc3)c2n1", "TSA(with NAD+) / Primary screening (TSA) / delta Tm (K)": 0.37}, {"smiles": "NC(=O)C1CCN(c2nc(-c3cccnc3)nc3sc4c(c23)CCCC4)CC1", "TSA(with NAD+) / Primary screening (TSA) / delta Tm (K)": 0.48}, {"smiles": "O=C(Nc1cccc(S(=O)(=O)N2CCOCC2)c1)c1cc(-c2ccccc2)nn1-c1ccccc1", "TSA(with NAD+) / Primary screening (TSA) / delta Tm (K)": -0.04}, {"smiles": "CN1C(=O)c2oc3ccccc3c(=O)c2C1c1ccccc1F", "note": "(stereo not drawn)", "TSA(with NAD+) / Primary screening (TSA) / delta Tm (K)": 0.01}, {"smiles": "O=C(O)c1ccc2[nH]c(S)nc2c1", "TSA(with NAD+) / Primary screening (TSA) / delta Tm (K)": -0.13}, {"smiles": "COC(=O)c1ccccc1Nc1ccnc(Cl)n1", "TSA(with NAD+) / Primary screening (TSA) / delta Tm (K)": -0.11}, {"smiles": "O=C(Cc1c[nH]c2ccccc12)N1CCc2[nH]c3ccccc3c2C1", "TSA(with NAD+) / Primary screening (TSA) / delta Tm (K)": 0.37}]}]}
